# Legend:
# Type in all cases: functional
# [1] = system: Plasmodium falciparum; test: GSK_TCMDC: Inhibition of Plasmodium falciparum 3D7 in whole red blood cells, using parasite LDH activity as an index of growth. Test compounds present at 2uM
# [2] = system: Plasmodium falciparum; test: GSK_TCMDC: Inhibition of Plasmodium falciparum Dd2 in whole red blood cells, using parasite LDH activity as an index of growth. Test compounds present at 2uM
# [3] = system: HepG2; test: GSK_TCMDC: Percent inhibition of human HepG2 cell line. Test compounds present at 10uM.
Compound,Inhibition [1],Inhibition [2],Inhibition [3]
CC1(CCCCN2CCC(Oc3ccc(F)cc3F)CC2)C(=O)Nc2ccccc21.Cl (centres undefined),99%,6%,6%
CS(=O)(=O)c1ccc(CNCc2cccc(-c3cccc(-c4nc5cc(F)ccc5[nH]4)c3)c2)cc1.O=C(O)C(F)(F)F,100%,84%,11%
CC(C)CNCc1ccc(OCc2cccc(COc3ccc(CNCC(C)C)cc3I)c2)c(I)c1.Cl,98%,84%,23%
Cl.c1cc2c3c(cccc3c1)NC(CCCCCCCCC1=Nc3cccc4cccc(c34)N1)=N2,93%,6%,14%
CC(=O)Nc1ccccc1OCc1cc2cc(C(=O)N3CCC(N4C(=O)OCc5ccccc54)CC3)ccc2o1,99%,98%,34%
CC1CN(c2ccc(NC(=O)c3ccsc3)cc2C(=O)N2CCN(Cc3ccc(C(C)(C)C)cc3)CC2)CC(C)O1 (centres undefined),90%,80%,12%
Cl.Nc1ccc(-c2nc3c(ccc4ccccc43)[nH]2)cc1,84%,51%,0%
COc1cc(CN2CCC(CO)(Cc3cccc(C(F)(F)F)c3)CC2)c(Cl)cc1O,99%,64%,12%
Clc1cccc(C23N/C(=N\c4nc5ccccc5[nH]4)NC2(c2ccccc2)N/C(=N\c2nc4ccccc4[nH]2)N3)c1 (centres undefined),85%,88%,0%
COc1ccc(-c2ccnc(-c3cccc(-c4ccccn4)n3)c2)cc1,97%,84%,44%
Cc1ccc(O)c(C(=O)c2cnc3c(c2)c(-c2ccc(F)cc2)c(C#N)c(=O)n3C)c1,93%,56%,17%
O=C(Nc1cccc(-c2ccc(-c3nc4cc(F)ccc4[nH]3)s2)c1)c1cccnc1,100%,72%,46%
COc1ccc(C)c(Nc2ccnc(Nc3ccc(-c4cnc[nH]4)cc3)n2)c1.Cl,97%,6%,40%
CCCCN(CCCC)CCCCCCNc1c2ccccc2nc2ccccc12.Cl,95%,87%,49%
Cc1cc2c3c(N)nc(N)nc3ccc2n1C(C)C,93%,0%,70%
O=C(O)C(F)(F)F.c1cc(CN2CCCCC2)cc(-c2ccc(-c3nc4ccccc4[nH]3)s2)c1,100%,100%,11%
CS(=O)(=O)Nc1ccc2[nH]cc(C3CCN(CC4CCC(NC(=O)/C=C/c5ccc(Cl)c(Cl)c5)CC4)CC3)c2n1 (centres undefined),99%,10%,2%
Cc1c(Cc2ccc(F)cc2)c(Cl)nc2nc(N)nc(N)c12,92%,1%,66%
Cc1cccc2nc(-c3ccc(-c4cccc(NC(=O)Nc5ccc(Cl)c(Cl)c5)c4)s3)[nH]c12,100%,36%,46%
COc1ccc(NC(=O)C2CCN(CCCCCNC(=O)/C=C/c3ccc(Cl)c(Cl)c3)CC2)cc1,98%,0%,26%
Cc1cccc2nc(-c3cccc(-c4cccc(NC(=O)NC5CC5c5ccccc5)c4)c3)[nH]c12 (centres undefined),98%,28%,0%
CCCc1nc2c(N3CCCN(C(=O)NC4CCCCC4)CC3)cccc2n1Cc1ccccn1,89%,10%,10%
CCOC(=O)c1ccc(NC(=O)Nc2ccc(-c3ccc(-c4nc5cccc(C)c5[nH]4)s3)cc2)cc1,100%,100%,60%
O=C(/C=C/c1ccc(Cl)c(Cl)c1)NCCCCCN1CC[C@H](NC(=O)Nc2ccc(Oc3ccccc3)cc2)C1,100%,14%,47%
Cl.c1ccc(CN2CCN(CCNc3c4ccccc4nc4ccccc34)CC2)cc1,100%,97%,44%
O=C(NCCc1ccccc1)N(Cc1ccccc1-c1cccc(CNCc2ccc3c(c2)OCO3)c1)C1CCN(Cc2ccccc2)CC1.O=C(O)C(F)(F)F,93%,77%,29%
COc1ccc(C(C(=O)NC2CCN(C[C@H](O)c3ccnc4ccc(OC)cc34)CC2)N2CCN(c3ccc(Cl)c(Cl)c3)CC2)cc1 (some centres undefined),100%,79%,12%
COc1cc2nc(N3CCN(c4nc(N)c5cc(OC)c(OC)cc5n4)CC3)nc(N)c2cc1OC,100%,99%,13%
